Screening data: PubChem BioAssay, The Scripps Research Institute Molecular Screening Center
DAX1 inh-1 = DAX1 (NR0B1) inhibitors on StAR promoter, primary screen, cell-based, luminescence, SF-1 (NR5A1), full-length DAX-1; HEK293T StAR-luciferase reporter, SF-1/DAX-1 repression relief; actives 1.1% (n = 370,000); inhibition, % at 6.8 µM;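 active = inhibition above the mean over all tested compounds plus 3 SD, cut at about 3.6% in these data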;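 note: 0% = DAX-1 cells with DMSO and 100% = cells lacking DAX-1 with DMSO; higher inhibition means more luminescence from relief of DAX-1 repression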
SMARCA2 activ = SMARCA2 (BRM) function activators, primary screen, cell-based, luminescence, high throughput; MG213 cells, MMTV-luciferase reporter, dexamethasone, overnight; activation, % at 9.1 µM; actives 1% (n = 370,000); AID 652017, 2013; in the data active = activation above about 7.8%;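 note: 0% = vehicle wells and 100% = reference activator wells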
hgDAF12 agonist = H. glycines DAF-12 receptor agonists, primary screen, cell-based, luminescence, HEK293, GAL4 fusion, UAS-luciferase; HEK293 GAL4-hgDAF12 UAS-luciferase reporter, agonist luminescence; normalized to butyrate control; activation, % at 6.8 µM; actives 1.8% (n = 370,000); AID 687014, 2013;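 active = activation above a cutoff set at the mean of all screened compounds plus 3 SD, cut at about 10% in these data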;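 note: 0% = DMSO wells and 100% = sodium butyrate wells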
hcDAF12 agonist = H. contortus DAF-12 nuclear receptor activators, primary screen, cell-based, luminescence, HEK293, lit1-tk-luc reporter | activation, % at 6.8 µM | HEK293 hcDAF-12 lit1-tk-luc reporter; 0% DMSO, 100% Δ7-dafachronic acid | actives 1.4% (n = 370,000);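 active = activation above the mean of all tested compounds plus 3 SD, cut at about 5.5% in these data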;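 note: 100% = response to 3 µM Δ7-dafachronic acid high control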
ssDAF-12 act = S. stercoralis DAF-12 nuclear receptor activators, primary screen, cell-based, luminescence, HEK293, GRIP1 co-expression, lit1-tk-luc | AID 652126, 2013 | actives 1% (n = 370,000) | HEK293 ssDAF-12/GRIP1 lit1-tk-luc reporter; % of 3 µM dafachronic acid response | activation, % at 6.8 µM | Nuclear hormone receptor DAF-12 (Strongyloides stercoralis);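 active = activation above the mean over all tested compounds plus 3 SD, cut at about 0.9% in these data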;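 note: 0% = DMSO-only wells and 100% = 3 µM delta7-dafachronic acid wells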
DAX1 inh-2 = DAX1 (NR0B1) inhibitors, primary screen, cell-based, HEK293, Gal4-DAX1, luciferase luminescence; AID 504766, 2011; Nuclear receptor subfamily 0 group B member 1 (Homo sapiens), P51843; HEK293 Gal4-DAX1 luciferase reporter; actives 0.99% (n = 340,000); inhibition, % at 6.75 µM;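 active = inhibition above the mean over all tested compounds plus 3 SD, cut at about 4.2% in these data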;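 note: 0% = DAX1-transfected cells with DMSO and 100% = empty-vector control cells with DMSO; inhibition shows as a rise in luminescence from relieved DAX1 repression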
Target sequence (P51843 207-470 limits assumed): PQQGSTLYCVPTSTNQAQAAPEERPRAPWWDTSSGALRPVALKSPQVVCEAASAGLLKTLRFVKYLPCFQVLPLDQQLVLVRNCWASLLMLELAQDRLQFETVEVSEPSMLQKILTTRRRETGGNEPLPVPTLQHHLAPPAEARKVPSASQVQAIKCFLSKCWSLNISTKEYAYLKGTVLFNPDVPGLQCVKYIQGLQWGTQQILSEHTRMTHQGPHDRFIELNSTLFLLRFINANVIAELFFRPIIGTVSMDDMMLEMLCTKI
hgDAF12 ag = H. glycines DAF-12 receptor agonists, confirmation, cell-based, luminescence, HEK293, GAL4-LBD fusion; shares compounds with hgDAF12 agonist; HEK293 GAL4-hgDAF12 luciferase reporter, agonist mode; percent of butyrate response; activation, % at 6.8 µM; actives 80% (n = 3,300); AID 743050, 2013;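 active = mean activation over triplicate wells above the hit cutoff derived from the earlier primary screen, cut at about 11% in these data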;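 note: 0% = DMSO low control and 100% = 2 mM sodium butyrate high control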
LXR ag 2 = LXR agonists, Gal4 luciferase reporter, confirmation, counter-screen for hgDAF-12 agonist project, cell-based, luminescence, HEK293, H. glycines campaign; shares compounds with hgDAF12 agonist; 24 h; activation, % at 6.8 µM; 3,300 tested, under 10 active; AID 743051, 2013;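 active = mean activation of the triplicate above a set limit carried over from the primary screen, none filed active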
* = called active by the depositor; x = no result shown. Compounds with a hit are over-represented: about 4.8% of the library has one in this group of screens.

SMILES | DAX1 inh-1 | SMARCA2 activ | hgDAF12 agonist | hcDAF12 agonist | ssDAF-12 act | DAX1 inh-2 | hgDAF12 ag | LXR ag 2
Fc1ccccc1CSc1nnc(-c2ccccc2)o1 | 2 | 4 | 18* | 2 | 0 | 3 | 14* | 1
COc1ccc(CN2CCSCC2)c(C)c1C | 0 | -4 | -1 | 0 | -2 | 1 | x | x
O=C(N/N=C/c1ccc(OC(F)F)cc1)c1cccc(S(=O)(=O)N2CCOCC2)c1 | 0 | -4 | -2 | 0 | 0 | 0 | x | x
CC(Oc1ccc(Br)cc1)C(=O)NCc1ccccn1 (stereo not given) | 0 | 7 | 4 | 1 | 0 | 1 | x | x
CCCC1NC(=O)c2cccnc2-n2c1nc1ccc(C)cc1c2=O (stereo not given) | -1 | -3 | 0 | 0 | -1 | 0 | x | x
COc1ccc(C(=O)Nc2nc3cc4c(cc3s2)OCO4)c(OC)c1 | 3 | 3 | 17* | 2 | -1 | 2 | 17* | 1
CCN(CC)CC(O)CNc1ccnc2c(Cl)ccc(Cl)c12 (stereo not given) | 1 | 0 | 13* | 1 | 0 | 1 | 3 | 0
COc1cccc(CNC(=O)C2CSC3(C)CCC(=O)N23)c1 (stereo not given) | 0 | 4 | 1 | 0 | -1 | 0 | x | x
Cc1cccc(C(=O)OC(C)C(=O)N2CCN(Cc3ccccc3)CC2)c1 (stereo not given) | 0 | 0 | 0 | -2 | -1 | -1 | x | x
CCCOc1ccc(N2C(=O)CC(N(CCc3ccc(OC)c(OC)c3)C(=S)Nc3ccccc3)C2=O)cc1 (stereo not given) | x | x | x | x | x | 0 | x | x
CCOC(=O)Cc1csc(N/N=C\c2ccccc2OC)n1 | 1 | 0 | 0 | -2 | 0 | 1 | x | x
C/C(=N\Nc1nncc2ccccc12)c1cccc(OC(F)F)c1 | 2 | 4 | 18* | 6.1* | 1 | -2 | 20* | 1
CNC(=O)c1cn2c3c(ccc(Cl)c3c1=O)OC(C)C2 (stereo not given) | 0 | -1 | 0 | -3 | -1 | 0 | x | x
O=C(NCc1ccccc1)c1noc2c1CCCCC2 | 3 | 1 | 15* | 2 | 0 | 2 | 13* | 0
O=C1NC(=O)C(=Cc2ccc(Cl)cc2Cl)S1 | 4.4* | -2 | 18* | 3 | 1 | 3 | 14* | 1
CCC(CC)c1nnc(NC(=O)c2cc(C(=O)OC)cc([N+](=O)[O-])c2)s1 | 0 | -3 | 1 | -1 | -1 | -1 | x | x
C#CCN(C)S(=O)(=O)c1ccc(N2CCCC2)cc1Br | -1 | -4 | 1 | -2 | -2 | x | x | x
O=C(c1cnn(-c2cccc(F)c2)c1)c1ccccc1O | 2 | 2 | 15* | 3 | 1 | 5.0* | 16* | 1
CCN(CC)c1ccc(/C=N/NC(=O)c2ccc(Br)o2)cc1 | 2 | 6 | 17* | 2 | 0 | 2 | 19* | 1
Cc1ccsc1/C=N/NC(=O)c1ccc2ccccc2c1 | 3 | 4 | 14* | 2 | 0 | 1 | 11* | 0
Cc1cc(C)cc(N=Cc2ccc([N+](=O)[O-])s2)c1 | 0 | -1 | 0 | 2 | -1 | 0 | x | x
